Assay results: the supplement of paper PMC10849652
About 8,800 targets were measured; listed, in parts, are those with a hit and a random draw of the rest. About 0.5% of all pairs of compound and target were hits.

Experiments:
Experiment in all cases: log2 fold change, soluble protein after heating vs DMSO (PISA); higher = thermal stabilisation; K562 lysate, 10 uM; active = over 0.2 and 3.5 SD of the protein, either way, in both replicates (recomputed)
erlotinib = compound: C#Cc1cccc(Nc2ncnc3cc(OCCOC)c(OCCOC)cc23)c1 [erlotinib]
In short: (§1)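 Soluble protein was defined as the supernatant remaining after 21,000xg for 90 min, following pooling of heated aliquots and adjustment to 0.5% NP-40 at 4°C. Before that, crude K562 extract at 1 mg/mL protein in PBS pH 7.4 with 1 mM MgCl2 was treated with 10 μM compound for 30 min and heated for 3 min across 48°C-58°C. Quantification used TMTpro 16plex LC-MS/MS with channel sums equalised, and values are log-two fold changes in thermal stability relative to solvent controls from duplicates.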

[1] = compound: C/C(=N\NC(=O)C1=CC(=CC=C1)S(=O)(=O)N2CCOCC2)/C3=C(C=CC(=C3)Cl)O
In short: as §1

[2] = compound: C1=CC(=CC=C1C2=NC3=C(N2)C=C(C=C3)C(=O)N)OC4=CC=C(C=C4)Cl
In short: as §1

[3] = compound: C1=CC2=C(C=CC(=C2)/C=C\3/C(=O)NC(=NCC4=CC=CS4)S3)N=C1
In short: as §1

[4] = compound: C1=CC2=NC=CN=C2C=C1/C=C/3\C(=O)NC(=O)S3
In short: as §1

[5] = compound: C1=CC=C(C=C1)C2=NC(=C(N2)C3=CC=NC=C3)C4=CC(=C(C=C4)Cl)O
In short: as §1

[6] = compound: C1=CC=C2C(=C1)C3=NNC4=CC=CC(=C43)C2=O
In short: as §1

[7] = compound: C1CCN(C1)C(=O)NC2=CC=CC(=C2)NC3=NC=C(C(=N3)NCCC4=CN=CN4)Br
In short: as §1

[8] = compound: C1CN(CCC1(CC2=CC=C(C=C2)Cl)N)C3=NC=NC4=C3C=CN4
In short: as §1

IRAK-1-4 Inhibitor I = compound: C1COCCN1CCN2C3=CC=CC=C3N=C2NC(=O)C4=CC(=CC=C4)[N+](=O)[O-] [IRAK-1-4 Inhibitor I]
In short: as §1

Measured: log2 fold change

AMMECR1 (UniProt Q9Y4X0)
inactive: erlotinib 0.007 | [1] 0.003 | [2] 0.019 | [3] -0.045 | [4] 0.004 | [5] -0.009 | [6] -0.001 | [7] 0.009 | [8] 0.019 | IRAK-1-4 Inhibitor I 0.002

ARHGAP25 isoform 4 (UniProt P42331)
inactive: erlotinib 0.029 | [1] 0.045 | [2] 0.026 | [3] -0.031 | [4] -0.031 | [5] -0.002 | [6] -0.029 | [7] 0.007 | [8] 0.034 | IRAK-1-4 Inhibitor I -0.006

ACACB (UniProt O00763)
Sequence of UniProt O00763 (O00763 whole entry, looked up): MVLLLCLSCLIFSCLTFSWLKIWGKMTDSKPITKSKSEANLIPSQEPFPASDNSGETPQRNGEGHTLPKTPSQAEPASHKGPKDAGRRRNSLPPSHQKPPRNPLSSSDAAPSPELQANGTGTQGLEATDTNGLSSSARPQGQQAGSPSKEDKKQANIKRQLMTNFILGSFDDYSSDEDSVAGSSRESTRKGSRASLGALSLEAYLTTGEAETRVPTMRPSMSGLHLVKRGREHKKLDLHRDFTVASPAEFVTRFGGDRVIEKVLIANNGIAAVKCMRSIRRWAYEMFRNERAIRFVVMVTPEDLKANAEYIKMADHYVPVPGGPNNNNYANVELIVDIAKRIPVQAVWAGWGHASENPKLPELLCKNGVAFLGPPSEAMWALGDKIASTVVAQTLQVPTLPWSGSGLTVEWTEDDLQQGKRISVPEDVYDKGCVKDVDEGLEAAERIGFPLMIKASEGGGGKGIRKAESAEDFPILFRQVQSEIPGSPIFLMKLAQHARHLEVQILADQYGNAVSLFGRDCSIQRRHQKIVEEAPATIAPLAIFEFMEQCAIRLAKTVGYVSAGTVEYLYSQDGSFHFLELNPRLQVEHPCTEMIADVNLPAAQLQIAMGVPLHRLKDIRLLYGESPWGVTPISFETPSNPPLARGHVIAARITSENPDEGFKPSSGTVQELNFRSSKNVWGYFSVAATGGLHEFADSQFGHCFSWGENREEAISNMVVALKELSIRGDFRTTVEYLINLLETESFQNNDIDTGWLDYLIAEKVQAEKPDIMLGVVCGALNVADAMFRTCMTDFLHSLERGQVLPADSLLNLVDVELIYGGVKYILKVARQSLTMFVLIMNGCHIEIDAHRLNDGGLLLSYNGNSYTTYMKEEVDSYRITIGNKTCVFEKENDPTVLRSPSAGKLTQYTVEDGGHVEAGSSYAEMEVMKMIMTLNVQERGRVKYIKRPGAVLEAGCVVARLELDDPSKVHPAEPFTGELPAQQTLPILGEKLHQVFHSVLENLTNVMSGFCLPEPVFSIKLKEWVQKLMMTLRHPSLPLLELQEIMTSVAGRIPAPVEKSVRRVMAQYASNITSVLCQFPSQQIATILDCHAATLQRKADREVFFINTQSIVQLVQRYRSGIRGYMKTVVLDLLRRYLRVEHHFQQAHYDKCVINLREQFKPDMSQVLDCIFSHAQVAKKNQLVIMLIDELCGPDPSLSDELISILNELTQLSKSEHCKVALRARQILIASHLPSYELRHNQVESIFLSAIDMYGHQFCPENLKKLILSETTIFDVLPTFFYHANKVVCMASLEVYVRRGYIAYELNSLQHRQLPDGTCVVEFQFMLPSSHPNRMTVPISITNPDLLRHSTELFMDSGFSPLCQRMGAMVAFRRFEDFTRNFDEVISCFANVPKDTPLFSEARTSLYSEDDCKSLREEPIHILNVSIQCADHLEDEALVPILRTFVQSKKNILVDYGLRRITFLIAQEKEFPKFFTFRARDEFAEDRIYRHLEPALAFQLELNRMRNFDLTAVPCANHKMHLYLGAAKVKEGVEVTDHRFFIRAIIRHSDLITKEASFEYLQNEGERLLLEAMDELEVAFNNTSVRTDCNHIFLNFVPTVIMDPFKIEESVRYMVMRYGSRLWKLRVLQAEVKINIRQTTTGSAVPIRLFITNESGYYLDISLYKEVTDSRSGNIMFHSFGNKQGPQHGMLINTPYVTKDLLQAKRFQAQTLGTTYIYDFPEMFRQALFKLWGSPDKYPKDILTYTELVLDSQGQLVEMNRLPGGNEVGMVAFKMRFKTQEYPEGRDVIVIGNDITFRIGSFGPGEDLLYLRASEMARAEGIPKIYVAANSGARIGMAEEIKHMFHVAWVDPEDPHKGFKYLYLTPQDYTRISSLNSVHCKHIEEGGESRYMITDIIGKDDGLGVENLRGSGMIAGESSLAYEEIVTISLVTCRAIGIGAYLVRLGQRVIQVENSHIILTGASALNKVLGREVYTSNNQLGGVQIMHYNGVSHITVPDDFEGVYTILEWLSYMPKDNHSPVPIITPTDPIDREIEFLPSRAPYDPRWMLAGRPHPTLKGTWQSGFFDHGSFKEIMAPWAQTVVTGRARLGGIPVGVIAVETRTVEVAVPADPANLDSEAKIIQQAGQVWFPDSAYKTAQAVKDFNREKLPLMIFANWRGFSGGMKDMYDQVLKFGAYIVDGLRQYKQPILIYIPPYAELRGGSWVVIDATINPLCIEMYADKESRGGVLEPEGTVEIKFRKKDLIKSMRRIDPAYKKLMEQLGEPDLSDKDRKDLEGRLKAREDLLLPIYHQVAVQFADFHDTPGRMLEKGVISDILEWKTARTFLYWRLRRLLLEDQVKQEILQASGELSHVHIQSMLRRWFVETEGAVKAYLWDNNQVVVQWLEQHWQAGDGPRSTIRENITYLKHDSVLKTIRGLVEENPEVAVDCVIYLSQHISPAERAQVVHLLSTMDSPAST
inactive: erlotinib 0.042 | [1] 0.097 | [2] -0.025 | [3] 0.018 | [4] -0.02 | [5] -0.01 | [6] -0.008 | [7] -0.005 | [8] 0.015 | IRAK-1-4 Inhibitor I 0.025

ASNS (UniProt P08243)
inactive: erlotinib 0.024 | [1] 0.067 | [2] -0.019 | [3] -0.007 | [4] 0.017 | [5] -0.023 | [6] -0.018 | [7] 0.016 | [8] 0.038 | IRAK-1-4 Inhibitor I 0.011

AMPD3 isoform 4 (UniProt Q01432)
inactive: erlotinib 0 | [1] 0.048 | [2] 0.031 | [3] 0.007 | [4] -0.072 | [5] -0.004 | [6] 0.027 | [7] -0.002 | [8] -0.002 | IRAK-1-4 Inhibitor I 0.015

ARL15 (UniProt Q9NXU5)
Sequence of UniProt Q9NXU5 (Q9NXU5 whole entry, looked up): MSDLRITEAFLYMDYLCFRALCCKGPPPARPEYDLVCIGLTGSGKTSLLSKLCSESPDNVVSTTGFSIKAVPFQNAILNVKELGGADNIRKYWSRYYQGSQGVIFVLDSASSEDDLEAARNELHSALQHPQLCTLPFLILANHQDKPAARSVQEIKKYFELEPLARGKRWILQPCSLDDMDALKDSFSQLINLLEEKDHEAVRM
inactive: erlotinib -0.035 | [1] 0.004 | [2] -0.009 | [3] 0.011 | [4] 0.079 | [5] -0.033 | [6] 0.005 | [7] 0.004 | [8] -0.031 | IRAK-1-4 Inhibitor I 0.038

ACSL4 (UniProt O60488)
inactive: erlotinib 0.004 | [1] -0.074 | [2] -0.053 | [3] 0.062 | [4] 0.022 | [5] -0.014 | [6] -0.032 | [7] -0.065 | [8] -0.007 | IRAK-1-4 Inhibitor I 0.04

ALDH5A1 isoform 2 (UniProt P51649)
inactive: erlotinib -0.005 | [1] 0.045 | [2] 0.024 | [3] -0.009 | [4] 0.006 | [5] 0.013 | [6] -0.026 | [7] -0.013 | [8] -0.002 | IRAK-1-4 Inhibitor I -0.012

ANLN (UniProt Q9NQW6)
Sequence of UniProt Q9NQW6 (Q9NQW6 whole entry, looked up): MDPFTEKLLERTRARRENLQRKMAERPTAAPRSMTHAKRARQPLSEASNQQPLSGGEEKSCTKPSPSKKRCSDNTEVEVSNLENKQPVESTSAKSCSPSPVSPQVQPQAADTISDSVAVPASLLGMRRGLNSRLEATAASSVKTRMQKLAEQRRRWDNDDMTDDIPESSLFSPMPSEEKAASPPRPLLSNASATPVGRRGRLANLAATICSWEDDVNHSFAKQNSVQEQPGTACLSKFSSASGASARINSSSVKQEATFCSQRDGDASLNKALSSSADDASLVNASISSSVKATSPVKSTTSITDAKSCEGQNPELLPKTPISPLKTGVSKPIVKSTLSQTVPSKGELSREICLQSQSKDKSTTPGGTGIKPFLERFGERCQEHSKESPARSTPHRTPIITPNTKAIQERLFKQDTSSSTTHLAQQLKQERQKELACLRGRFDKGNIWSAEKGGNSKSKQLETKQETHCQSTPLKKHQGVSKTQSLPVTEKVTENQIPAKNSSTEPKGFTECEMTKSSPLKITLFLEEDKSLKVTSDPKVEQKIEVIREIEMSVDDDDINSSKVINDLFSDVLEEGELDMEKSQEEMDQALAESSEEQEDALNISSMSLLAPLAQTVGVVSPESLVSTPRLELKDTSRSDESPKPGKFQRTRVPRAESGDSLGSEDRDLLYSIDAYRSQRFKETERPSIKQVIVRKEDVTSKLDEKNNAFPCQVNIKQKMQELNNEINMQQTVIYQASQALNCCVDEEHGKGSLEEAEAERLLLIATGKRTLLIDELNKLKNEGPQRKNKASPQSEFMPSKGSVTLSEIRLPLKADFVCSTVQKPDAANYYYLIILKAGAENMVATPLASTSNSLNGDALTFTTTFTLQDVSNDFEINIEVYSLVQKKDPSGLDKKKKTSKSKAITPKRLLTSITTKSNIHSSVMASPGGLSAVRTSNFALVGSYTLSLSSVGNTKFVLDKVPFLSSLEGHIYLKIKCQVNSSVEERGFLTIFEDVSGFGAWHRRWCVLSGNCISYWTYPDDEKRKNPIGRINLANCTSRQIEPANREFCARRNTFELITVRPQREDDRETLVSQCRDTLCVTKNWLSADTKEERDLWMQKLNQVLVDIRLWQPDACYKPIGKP
inactive: erlotinib -0.006 | [1] -0.142 | [2] 0.007 | [3] -0.019 | [4] -0.072 | [5] 0.01 | [6] -0.019 | [7] -0.045 | [8] -0.002 | IRAK-1-4 Inhibitor I -0.017

ACSL1 (UniProt P33121)
inactive: erlotinib 0.02 | [1] -0.104 | [2] -0.153 | [3] 0.086 | [4] 0.051 | [5] 0.025 | [6] -0.04 | [7] 0.009 | [8] 0.012 | IRAK-1-4 Inhibitor I 0.022

ALDH1L2 (UniProt Q3SY69)
inactive: erlotinib 0.005 | [1] 0.025 | [2] 0.011 | [3] 0.037 | [4] -0.02 | [5] -0.004 | [6] -0.064 | [7] -0.018 | [8] 0.024 | IRAK-1-4 Inhibitor I -0.011

ACLY (UniProt P53396)
inactive: erlotinib -0.006 | [1] 0.037 | [2] -0.018 | [3] -0.013 | [4] -0.011 | [5] -0.016 | [6] -0.018 | [7] 0.002 | [8] 0.019 | IRAK-1-4 Inhibitor I -0.01

AARS2 (UniProt Q5JTZ9)
inactive: erlotinib 0.013 | [1] -0.047 | [2] -0.05 | [3] 0.004 | [4] -0.013 | [5] 0.005 | [6] -0.026 | [7] -0.008 | [8] 0.038 | IRAK-1-4 Inhibitor I -0.024

ADAR isoform 4 (UniProt P55265)
inactive: erlotinib -0.029 | [1] -0.114 | [2] -0.06 | [3] -0.031 | [4] 0.002 | [5] 0.001 | [6] -0.029 | [7] 0.002 | [8] -0.017 | IRAK-1-4 Inhibitor I 0

ALDH1A1 (UniProt P00352)
Sequence of UniProt P00352 (P00352 whole entry, looked up): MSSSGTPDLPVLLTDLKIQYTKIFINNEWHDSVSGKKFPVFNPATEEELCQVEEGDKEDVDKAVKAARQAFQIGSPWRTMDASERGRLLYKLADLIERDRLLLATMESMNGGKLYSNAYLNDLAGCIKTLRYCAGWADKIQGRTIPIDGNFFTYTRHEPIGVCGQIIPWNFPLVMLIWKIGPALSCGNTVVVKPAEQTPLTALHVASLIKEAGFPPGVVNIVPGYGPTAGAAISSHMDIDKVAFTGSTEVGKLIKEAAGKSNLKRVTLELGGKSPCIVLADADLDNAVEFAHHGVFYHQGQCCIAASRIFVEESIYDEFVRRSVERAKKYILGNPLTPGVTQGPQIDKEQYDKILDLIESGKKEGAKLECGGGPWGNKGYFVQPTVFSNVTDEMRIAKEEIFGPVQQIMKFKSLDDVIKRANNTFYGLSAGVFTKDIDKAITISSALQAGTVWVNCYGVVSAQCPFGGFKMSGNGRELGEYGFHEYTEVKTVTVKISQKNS
inactive: erlotinib -0.048 | [1] 0.044 | [2] -0.054 | [3] 0.048 | [4] 0.008 | [5] -0.033 | [6] 0.132 | [7] 0.027 | [8] 0.012 | IRAK-1-4 Inhibitor I -0.029

ARHGAP21 (UniProt Q5T5U3)
inactive: erlotinib -0.013 | [1] -0.182 | [2] -0.025 | [3] -0.098 | [4] -0.214 | [5] -0.018 | [6] -0.137 | [7] -0.118 | [8] -0.018 | IRAK-1-4 Inhibitor I 0.056

ACAA1 (UniProt P09110)
inactive: erlotinib 0.03 | [1] -0.455 | [2] 0.041 | [3] 0.015 | [4] 0.03 | [5] -0.036 | [6] 0.016 | [7] 0.014 | [8] -0.024 | IRAK-1-4 Inhibitor I -0.006

AKR1C2 (UniProt P52895)
Sequence of UniProt P52895 (P52895 whole entry, looked up): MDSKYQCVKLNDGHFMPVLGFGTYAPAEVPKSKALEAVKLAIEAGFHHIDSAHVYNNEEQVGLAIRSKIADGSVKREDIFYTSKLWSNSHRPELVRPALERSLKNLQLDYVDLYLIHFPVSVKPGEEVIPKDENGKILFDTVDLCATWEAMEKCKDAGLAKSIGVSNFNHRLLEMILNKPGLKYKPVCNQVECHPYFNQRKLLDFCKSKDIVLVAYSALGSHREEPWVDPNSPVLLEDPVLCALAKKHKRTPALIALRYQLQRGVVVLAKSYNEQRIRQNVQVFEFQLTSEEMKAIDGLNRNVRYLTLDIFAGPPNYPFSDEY
inactive: erlotinib 0.03 | [1] -0.167 | [2] 0.005 | [3] 0.015 | [4] 0.006 | [5] 0.013 | [6] -0.046 | [7] -0.033 | [8] 0.006 | IRAK-1-4 Inhibitor I -0.024

ASB6 (UniProt Q9NWX5)
inactive: erlotinib 0.038 | [1] -0.311 | [2] 0.04 | [3] -0.094 | [4] -0.005 | [5] 0.06 | [6] 0.092 | [7] -0.053 | [8] 0.327 | IRAK-1-4 Inhibitor I 0.002

ADD1 isoform 4 (UniProt P35611)
inactive: erlotinib -0.016 | [1] -0.059 | [2] 0.011 | [3] 0.089 | [4] -0.088 | [5] -0.081 | [6] -0.025 | [7] 0.028 | [8] -0.009 | IRAK-1-4 Inhibitor I 0.093

AGTPBP1 (UniProt Q9UPW5)
inactive: erlotinib -0.033 | [1] -0.084 | [2] 0.027 | [3] -0.029 | [4] 0.042 | [5] -0.053 | [6] -0.039 | [7] -0.017 | [8] 0.005 | IRAK-1-4 Inhibitor I 0.022

ANKRD54 (UniProt Q6NXT1)
inactive: erlotinib -0.005 | [1] 0.01 | [2] 0.122 | [3] -0.036 | [4] 0.025 | [5] 0.037 | [6] 0.02 | [7] 0.008 | [8] -0.035 | IRAK-1-4 Inhibitor I 0.003

ANXA11 (UniProt P50995)
inactive: erlotinib 0.015 | [1] 0.031 | [2] 0.025 | [3] -0.022 | [4] 0.017 | [5] -0.079 | [6] -0.016 | [7] 0.011 | [8] 0.033 | IRAK-1-4 Inhibitor I 0.006

ACAT1 (UniProt P24752)
Sequence of UniProt P24752 (P24752 whole entry, looked up): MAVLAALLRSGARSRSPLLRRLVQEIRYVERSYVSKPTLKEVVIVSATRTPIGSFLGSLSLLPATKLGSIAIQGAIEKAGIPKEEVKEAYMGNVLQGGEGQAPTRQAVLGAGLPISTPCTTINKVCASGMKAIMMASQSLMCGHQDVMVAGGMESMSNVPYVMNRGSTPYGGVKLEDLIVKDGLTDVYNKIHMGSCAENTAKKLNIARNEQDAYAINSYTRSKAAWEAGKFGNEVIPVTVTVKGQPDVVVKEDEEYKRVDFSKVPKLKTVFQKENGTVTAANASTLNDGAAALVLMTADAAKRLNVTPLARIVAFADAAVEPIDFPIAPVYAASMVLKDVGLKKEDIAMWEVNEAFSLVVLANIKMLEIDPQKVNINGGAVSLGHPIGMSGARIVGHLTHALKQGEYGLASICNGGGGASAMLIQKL
inactive: erlotinib 0.011 | [1] 0.006 | [2] -0.015 | [3] 0.015 | [4] 0.017 | [5] -0.002 | [6] -0.007 | [7] -0.028 | [8] 0.015 | IRAK-1-4 Inhibitor I 0.017

AKAP8L (UniProt Q9ULX6)
inactive: erlotinib 0.061 | [1] 0.093 | [2] 0.032 | [3] 0.002 | [4] 0.017 | [5] 0 | [6] -0.022 | [7] 0.029 | [8] -0.032 | IRAK-1-4 Inhibitor I -0.002

ADAMTS5 (UniProt Q9UNA0)
inactive: erlotinib 0.027 | [1] 0.004 | [2] 0.044 | [3] -0.05 | [4] -0.046 | [5] 0.049 | [6] -0.001 | [7] 0.058 | [8] 0.073 | IRAK-1-4 Inhibitor I 0.123

ANP32E (UniProt Q9BTT0)
inactive: erlotinib 0.006 | [1] -0.006 | [2] 0.016 | [3] -0.021 | [4] 0.012 | [5] -0.004 | [6] -0.065 | [7] -0.025 | [8] 0.011 | IRAK-1-4 Inhibitor I 0.023

AK2 (UniProt P54819)
inactive: erlotinib -0.011 | [1] -0.052 | [2] 0.035 | [3] -0.002 | [4] 0.002 | [5] 0.016 | [6] 0.014 | [7] -0.008 | [8] -0.002 | IRAK-1-4 Inhibitor I 0.005

ANP32A (UniProt P39687)
inactive: erlotinib -0.147 | [1] 0.075 | [2] -0.199 | [3] -0.012 | [4] 0.012 | [5] 0.006 | [6] 0.018 | [7] 0.026 | [8] -0.008 | IRAK-1-4 Inhibitor I 0.013

ACTG1 (UniProt I3L4N8)
inactive: erlotinib 0.118 | [1] 0.163 | [2] -0.016 | [3] 0.029 | [4] -0.2 | [5] 0.054 | [6] -0.207 | [7] -0.142 | [8] -0.143 | IRAK-1-4 Inhibitor I -0.013
